Measurements from the supplement of paper PMC10849652.
About 7,900 targets were measured; listed, in parts, are those with a hit and a random draw of the rest. About 0.6% of all pairs of compound and target were hits.

Compound: c1cn2cc(-c3ccc4cn[nH]c4c3)nc(Nc3ccc(N4CCOCC4)cc3)c2n1 [entospletinib]
Experiment: log2 fold change, soluble protein after heating vs DMSO (PISA); higher = thermal stabilisation; K562 cells, 10 uM, 30 min; active = over 0.2 and 3.5 SD of the protein, either way, in both replicates (recomputed)
How it was run: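 K562 cells at 2×10^6 cells/mL were treated for 30 min with 10 μM compound, and aliquots were heated for 3 min over 48°C-58°C before pooling. Extraction used PBS with 0.5% NP-40 at 4°C, and soluble protein was the supernatant after 21,000xg for 90 min, measured by TMTpro 16plex LC-MS/MS with channel sums equalised. Thermal stability values, relative to control samples and from duplicates, are log2 fold changes.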

Chain of UniProt P29692 (P29692 whole entry, looked up): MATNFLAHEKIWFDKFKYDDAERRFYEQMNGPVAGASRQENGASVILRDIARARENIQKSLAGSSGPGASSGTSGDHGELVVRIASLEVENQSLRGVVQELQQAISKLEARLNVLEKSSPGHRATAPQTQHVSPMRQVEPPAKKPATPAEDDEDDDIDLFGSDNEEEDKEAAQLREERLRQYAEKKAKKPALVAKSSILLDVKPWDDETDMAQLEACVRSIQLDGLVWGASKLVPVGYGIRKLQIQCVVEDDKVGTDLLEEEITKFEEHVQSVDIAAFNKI
Chain of UniProt Q9H467 (Q9H467 whole entry, looked up): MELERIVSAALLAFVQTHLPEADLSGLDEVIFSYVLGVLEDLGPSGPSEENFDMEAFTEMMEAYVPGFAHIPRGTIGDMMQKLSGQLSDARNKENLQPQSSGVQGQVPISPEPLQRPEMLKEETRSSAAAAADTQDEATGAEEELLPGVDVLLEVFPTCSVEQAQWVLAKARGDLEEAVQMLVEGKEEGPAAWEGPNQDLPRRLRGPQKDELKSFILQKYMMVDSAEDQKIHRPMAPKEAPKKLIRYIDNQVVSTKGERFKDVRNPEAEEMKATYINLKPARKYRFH
Chain of UniProt P18074 (P18074 whole entry, looked up): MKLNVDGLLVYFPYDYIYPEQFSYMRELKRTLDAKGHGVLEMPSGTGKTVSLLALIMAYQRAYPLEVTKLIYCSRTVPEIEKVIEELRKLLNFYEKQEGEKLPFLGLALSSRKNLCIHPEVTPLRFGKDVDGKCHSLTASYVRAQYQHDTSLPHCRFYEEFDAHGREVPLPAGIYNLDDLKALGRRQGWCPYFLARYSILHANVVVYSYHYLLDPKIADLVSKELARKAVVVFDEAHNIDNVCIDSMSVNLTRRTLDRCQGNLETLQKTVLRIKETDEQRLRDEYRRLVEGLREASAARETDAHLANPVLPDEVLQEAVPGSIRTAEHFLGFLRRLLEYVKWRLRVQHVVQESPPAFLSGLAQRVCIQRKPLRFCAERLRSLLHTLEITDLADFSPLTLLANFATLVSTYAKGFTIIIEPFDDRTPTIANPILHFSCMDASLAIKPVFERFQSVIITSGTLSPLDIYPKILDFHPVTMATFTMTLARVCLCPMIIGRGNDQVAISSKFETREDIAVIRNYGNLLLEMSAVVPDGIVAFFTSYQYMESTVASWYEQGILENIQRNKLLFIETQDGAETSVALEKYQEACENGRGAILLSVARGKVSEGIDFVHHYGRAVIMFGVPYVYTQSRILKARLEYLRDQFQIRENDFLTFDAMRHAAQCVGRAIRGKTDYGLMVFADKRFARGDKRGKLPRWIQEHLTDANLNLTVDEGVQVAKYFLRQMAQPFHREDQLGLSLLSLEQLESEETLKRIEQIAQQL
Chain of UniProt Q9NXW2 (Q9NXW2 whole entry, looked up): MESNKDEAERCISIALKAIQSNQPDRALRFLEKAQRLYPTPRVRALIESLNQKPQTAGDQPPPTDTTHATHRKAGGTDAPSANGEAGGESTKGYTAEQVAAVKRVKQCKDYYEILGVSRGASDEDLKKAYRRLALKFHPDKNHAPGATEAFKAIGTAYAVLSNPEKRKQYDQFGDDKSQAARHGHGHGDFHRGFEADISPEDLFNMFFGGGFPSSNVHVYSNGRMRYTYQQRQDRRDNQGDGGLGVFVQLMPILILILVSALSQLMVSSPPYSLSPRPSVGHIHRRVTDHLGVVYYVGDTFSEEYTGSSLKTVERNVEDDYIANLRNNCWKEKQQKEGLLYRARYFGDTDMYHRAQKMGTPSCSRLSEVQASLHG
Chain of UniProt Q9UER7 (Q9UER7 whole entry, looked up): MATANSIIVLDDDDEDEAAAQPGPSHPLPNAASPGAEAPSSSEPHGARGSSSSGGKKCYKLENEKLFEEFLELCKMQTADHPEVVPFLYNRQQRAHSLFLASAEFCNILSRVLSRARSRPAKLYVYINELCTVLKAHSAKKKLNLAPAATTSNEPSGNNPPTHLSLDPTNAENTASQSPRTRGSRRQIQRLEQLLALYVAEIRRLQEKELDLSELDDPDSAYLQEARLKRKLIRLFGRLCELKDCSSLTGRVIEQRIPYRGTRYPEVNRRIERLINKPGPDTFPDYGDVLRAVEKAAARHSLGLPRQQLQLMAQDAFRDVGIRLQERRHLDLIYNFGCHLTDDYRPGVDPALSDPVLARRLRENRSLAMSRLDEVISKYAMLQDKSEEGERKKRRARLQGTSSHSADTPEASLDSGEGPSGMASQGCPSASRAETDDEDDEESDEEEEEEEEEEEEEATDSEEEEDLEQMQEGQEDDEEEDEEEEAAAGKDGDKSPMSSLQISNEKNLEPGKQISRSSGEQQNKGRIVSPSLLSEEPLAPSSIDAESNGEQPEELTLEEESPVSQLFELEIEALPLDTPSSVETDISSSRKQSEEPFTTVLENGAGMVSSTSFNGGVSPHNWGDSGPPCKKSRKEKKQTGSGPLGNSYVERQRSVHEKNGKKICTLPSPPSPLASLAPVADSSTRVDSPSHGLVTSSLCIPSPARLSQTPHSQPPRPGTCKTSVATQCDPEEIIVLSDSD
Chain of UniProt P00374 (P00374 whole entry, looked up): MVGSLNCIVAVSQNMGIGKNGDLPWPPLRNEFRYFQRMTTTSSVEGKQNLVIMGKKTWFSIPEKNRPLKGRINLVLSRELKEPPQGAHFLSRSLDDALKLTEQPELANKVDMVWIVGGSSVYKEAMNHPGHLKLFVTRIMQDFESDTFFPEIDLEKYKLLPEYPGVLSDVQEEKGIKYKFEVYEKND
Chain of UniProt Q8IYI6 (Q8IYI6 whole entry, looked up): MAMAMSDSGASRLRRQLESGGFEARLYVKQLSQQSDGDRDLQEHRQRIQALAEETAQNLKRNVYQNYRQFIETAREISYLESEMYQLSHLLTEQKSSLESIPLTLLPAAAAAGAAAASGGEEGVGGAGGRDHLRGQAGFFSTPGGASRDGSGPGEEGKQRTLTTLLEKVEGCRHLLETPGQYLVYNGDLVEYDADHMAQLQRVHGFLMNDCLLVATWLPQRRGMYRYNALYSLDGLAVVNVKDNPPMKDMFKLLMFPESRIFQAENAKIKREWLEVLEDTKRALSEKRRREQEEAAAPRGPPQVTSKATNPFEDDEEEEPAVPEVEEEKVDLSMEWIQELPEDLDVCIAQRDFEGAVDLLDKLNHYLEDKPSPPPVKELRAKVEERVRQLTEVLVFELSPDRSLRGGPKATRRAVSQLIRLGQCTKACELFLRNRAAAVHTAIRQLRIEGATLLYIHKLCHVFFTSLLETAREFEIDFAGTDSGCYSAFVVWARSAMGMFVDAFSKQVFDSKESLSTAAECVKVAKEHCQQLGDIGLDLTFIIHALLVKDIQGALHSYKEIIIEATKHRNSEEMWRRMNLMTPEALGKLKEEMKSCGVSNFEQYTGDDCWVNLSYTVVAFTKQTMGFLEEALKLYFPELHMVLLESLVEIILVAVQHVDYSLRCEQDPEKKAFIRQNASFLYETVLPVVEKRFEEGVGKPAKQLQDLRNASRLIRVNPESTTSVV
Chain of UniProt Q9NZJ5 (Q9NZJ5 whole entry, looked up): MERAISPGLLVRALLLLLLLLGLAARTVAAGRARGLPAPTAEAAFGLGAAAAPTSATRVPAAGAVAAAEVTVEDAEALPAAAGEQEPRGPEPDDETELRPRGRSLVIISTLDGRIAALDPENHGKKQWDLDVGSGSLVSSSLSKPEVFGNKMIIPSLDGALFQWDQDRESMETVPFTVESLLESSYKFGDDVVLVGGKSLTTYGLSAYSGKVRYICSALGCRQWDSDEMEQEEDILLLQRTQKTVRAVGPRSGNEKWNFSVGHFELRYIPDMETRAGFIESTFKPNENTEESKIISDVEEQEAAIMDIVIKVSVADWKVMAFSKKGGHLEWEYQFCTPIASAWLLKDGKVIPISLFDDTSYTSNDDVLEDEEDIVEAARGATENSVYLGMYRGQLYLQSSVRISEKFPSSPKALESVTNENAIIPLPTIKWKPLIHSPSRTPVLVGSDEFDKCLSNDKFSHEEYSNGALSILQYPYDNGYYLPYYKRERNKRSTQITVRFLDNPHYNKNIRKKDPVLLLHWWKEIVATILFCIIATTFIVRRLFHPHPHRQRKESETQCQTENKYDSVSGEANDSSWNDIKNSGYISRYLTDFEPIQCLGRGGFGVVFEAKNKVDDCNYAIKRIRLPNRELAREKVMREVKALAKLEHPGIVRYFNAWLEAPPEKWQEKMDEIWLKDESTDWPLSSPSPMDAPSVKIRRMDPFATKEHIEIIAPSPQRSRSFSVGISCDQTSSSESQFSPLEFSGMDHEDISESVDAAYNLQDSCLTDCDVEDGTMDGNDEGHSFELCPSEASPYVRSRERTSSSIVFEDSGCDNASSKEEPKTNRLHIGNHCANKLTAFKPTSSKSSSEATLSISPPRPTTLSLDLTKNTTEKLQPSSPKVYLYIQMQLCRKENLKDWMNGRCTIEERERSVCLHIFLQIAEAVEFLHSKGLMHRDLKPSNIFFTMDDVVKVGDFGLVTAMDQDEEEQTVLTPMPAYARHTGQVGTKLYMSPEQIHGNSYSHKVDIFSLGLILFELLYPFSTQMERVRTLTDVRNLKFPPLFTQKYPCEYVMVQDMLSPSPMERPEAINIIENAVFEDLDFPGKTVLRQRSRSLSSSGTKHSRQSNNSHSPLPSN
Chain of UniProt Q8TCE6 (Q8TCE6 whole entry, looked up): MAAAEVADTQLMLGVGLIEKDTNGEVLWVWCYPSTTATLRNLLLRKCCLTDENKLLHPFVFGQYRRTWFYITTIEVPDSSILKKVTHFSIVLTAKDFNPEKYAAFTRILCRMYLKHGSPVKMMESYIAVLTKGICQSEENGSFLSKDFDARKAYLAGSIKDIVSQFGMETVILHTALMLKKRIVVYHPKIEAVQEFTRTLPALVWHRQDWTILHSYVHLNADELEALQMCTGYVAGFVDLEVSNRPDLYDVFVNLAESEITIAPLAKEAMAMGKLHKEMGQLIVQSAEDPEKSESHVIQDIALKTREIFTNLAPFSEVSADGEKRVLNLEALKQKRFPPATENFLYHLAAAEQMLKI

log2 fold change, inactive:
DENND10 (UniProt Q8TCE6) -0.006
EIF2AK3 (UniProt Q9NZJ5) -0.03
DNAJC1 (UniProt Q96KC8) 0.015
ELAC1 (UniProt Q9H777) 0.069
F5 (UniProt P12259) 0.133
EXOC8 (UniProt Q8IYI6) -0.013
EXOC6 (UniProt Q8TAG9) 0.014
DDX5 (UniProt P17844) -0.019
ERCC2 (UniProt P18074) 0.154
CYB561A3 isoform 2 (UniProt Q8NBI2) 0.315
ERLIN1 (UniProt O75477) -0.049
DCAF16 (UniProt Q9NXF7) 0
FAM160B1 (UniProt Q5W0V3) 0.008
DPH5 isoform 5 (UniProt Q9H2P9) -0.045
DAXX (UniProt Q9UER7) -0.025
CYP51A1 (UniProt Q16850) 0.093
DNAJB12 (UniProt Q9NXW2) 0.01
FAF2 (UniProt Q96CS3) -0.015
DHFR (UniProt P00374) 0.013
CUEDC2 (UniProt Q9H467) 0.01
ETNK1 (UniProt Q9HBU6) -0.008
EEF1D isoform 2 (UniProt P29692) 0.031
DEGS1 (UniProt O15121) -0.03
